{"source": "PubChem BioAssay (EPA / NIEHS)", "note": "Some compounds were tested as several samples or in several runs, with calls that do not always agree. Active and inactive are the calls of the source. The calls were made as follows: active = hit-call score of the fitted dose curve at least 0.9, where 1 is the maximum; inactive = score below 0.9.", "data": [{"target": "Transcription factor E2F1 (Homo sapiens) (UniProt Q01094)", "sequence (Q01094 whole entry, looked up)": "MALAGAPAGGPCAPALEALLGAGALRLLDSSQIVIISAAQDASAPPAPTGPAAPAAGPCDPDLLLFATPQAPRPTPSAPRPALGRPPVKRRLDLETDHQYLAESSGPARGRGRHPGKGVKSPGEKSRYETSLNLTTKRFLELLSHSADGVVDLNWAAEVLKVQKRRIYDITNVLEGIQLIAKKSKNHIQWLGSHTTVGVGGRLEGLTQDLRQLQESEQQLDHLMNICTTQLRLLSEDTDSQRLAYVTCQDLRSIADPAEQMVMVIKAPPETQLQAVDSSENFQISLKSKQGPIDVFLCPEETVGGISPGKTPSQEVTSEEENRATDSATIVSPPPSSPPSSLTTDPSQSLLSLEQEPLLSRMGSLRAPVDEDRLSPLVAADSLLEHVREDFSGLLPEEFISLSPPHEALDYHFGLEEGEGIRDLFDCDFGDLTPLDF", "test": "ATG_E2F_CIS: Attagene CIS-FACTORIAL HepG2 Assay for human E2F Transcription Factor 1 (AID 2282935)", "conditions": "HepG2 Attagene cis-reporter, E2F reporter RNA transcripts; actives raise or lower the signal", "method": "ATG_CIS is a cell-based, multiplexed-readout assay that uses HepG2, a human liver cell line, with measurements taken at 24 hours after chemical dosing in a 24-well plate.ATG_E2F_CIS is one of 52 assay component(s) measured or calculated from the ATG_CIS assay. It is designed to make measurements of mRNA induction, a form of inducible reporter, as detected with fluorescence intensity signals by Reverse transcription polymerase chain reaction (RT-PCR) and Capillary electrophoresis technology.Data from the assay component ATG_E2F_CIS was analyzed into 1 assay endpoint. This assay endpoint, ATG_E2F_CIS, was analyzed with bidirectional fitting relative to DMSO as the negative control and baseline of activity. Using a type of inducible reporter, measures of mRNA for gain or loss-of-signal activity can be used to understand the reporter gene at the transcription factor-level as they relate to the gene E2F1. Furthermore, this assay endpoint can be referred to as a primary readout, because this assay has produced multiple assay endpoints where this one serves a reporter gene function. To generalize the intended target to other relatable targets, this assay endpoint is annotated to the dna binding intended target family, where the subfamily is E2F transcription factor.\nHuman liver HepG2 cells are transiently transfected with multiple reporter transcription units (MRTUs) in 6-well plates using FuGene 6 reagent (Roche; 3 ml FuGene/1 mg DNA). The MRTU constructs are regulated by a cis-regulating element (promoter). […] A major difference between the CIS and TRANS system is that in CIS activities of endogenous TFs are measured, whereas the TRANS assay evaluates changes in activities of exogenous, chimeric NR-Gal4 proteins. […] At the end of 24 hour incubation, total RNA was isolated using TriZol reagent (Invitrogen). The isolated RNA is then reverse-transcribed using oligo(dT) primer and Mo-MLV reverse transcriptase (Invitrogen) with DNAse I (Ambion) treatment for 30 min. The one-tenth of the produced cDNA was amplified by PCR using Taq DNA polymerase (Invitrogen) and two reporter sequence-specific primers. The PCR products were fluorescently labeled by primer extension with 6-arboxyfluorescein (6-FAM) 5'-labeled reporter sequence-specific primer (2 min at 95 C, 20 s at 68 C and 10 min at 72 C) and these products were digested with 5U of HpaI (New England Biolabs) for 2h at 37 C. The fragments were purified using Qiaquick PCR columns (Qiagen), analyzed on an ABI 3130xL genetic analyzer (Applied Biosystems) with peak positions identified by using a set of X-rhodamine (ROX)-labeled MapMarker1000 molecular weight standards (BioVentures). The raw capillary electrophoresis data was processed using Attagraph software (Attagene).", "values": [{"smiles": "CN(C)C(=O)NC1(c2ccccc2)CCN(CCC[C@]2(c3ccc(Cl)c(Cl)c3)CCCN(C(=O)c3ccccc3)C2)CC1", "outcome": "inactive"}, {"smiles": "CC(=O)[C@@]1(O)CC[C@H]2[C@@H]3CCC4=CC(=O)CC[C@]4(C)[C@H]3CC[C@@]21C", "outcome": "inactive"}, {"smiles": "CC(=O)OC1CC(C)OC(C)O1", "note": "(stereo not given)", "outcome": "inactive"}, {"smiles": "NC(=Nc1ccccc1)Nc1ccccc1", "outcome": "inactive"}, {"smiles": "NCCOCCOCCN", "outcome": "inactive"}, {"smiles": "CC1(C)C(=O)NC(=O)N1CO", "outcome": "inactive"}, {"smiles": "COC(=O)[C@H]1[C@H]2C[C@@H]3c4[nH]c5cc(OC)ccc5c4CCN3C[C@H]2C[C@@H](OC(=O)c2cc(OC)c(OC)c(OC)c2)[C@@H]1OC", "outcome": "inactive"}, {"smiles": "N[C@@H](Cc1c[nH]c2ccccc12)C(=O)O", "outcome": "inactive"}, {"smiles": "CC(=O)S[C@H](C(=O)N[C@H]1Cc2ccccc2[C@H]2CCC[C@@H](C(=O)O)N2C1=O)C(C)C", "outcome": "inactive"}, {"smiles": "O=C(N[C@@H](c1ccccc1)[C@@H]1CCCCN1)c1cccc(C(F)(F)F)c1Cl", "outcome": "inactive"}, {"smiles": "CCCCC(CC)COC(=O)CCCCCCCC(=O)OCC(CC)CCCC", "note": "(stereo not given)", "outcome": "inactive"}, {"smiles": "CN(C)C(=O)NC1(c2ccccc2)CCN(CC[C@@]2(c3ccc(F)c(F)c3)CN(C(=O)c3ccccc3)CCO2)CC1", "outcome": "inactive"}, {"smiles": "COC(=O)CCCC(=O)OC", "outcome": "inactive"}, {"smiles": "CCc1nc(N)nc(N)c1-c1ccc(Cl)cc1", "outcome": "inactive"}, {"smiles": "CCCCCCCCCC[N+](C)(C)[O-]", "outcome": "inactive"}, {"smiles": "CC(C)NCC(O)c1ccc(O)c(O)c1", "note": "(stereo not given)", "outcome": "inactive"}, {"smiles": "O=NO", "outcome": "inactive"}, {"smiles": "CC(C)c1cccc(C(C)C)c1NC(=O)NS(=O)(=O)c1cc(C(C)(C)O)co1", "outcome": "inactive"}, {"smiles": "CCc1cc(C2=C(C(=O)O)N(c3ccccc3C(F)(F)F)S(=O)(=O)c3ccccc32)cc2c1OCO2", "outcome": "inactive"}, {"smiles": "CCCCCCC(CCCCCCCCCCC(=O)OCC(COC(C)=O)OC(C)=O)OC(C)=O", "note": "(stereo not given)", "outcome": "inactive"}, {"smiles": "CCCCCCC(C=O)=Cc1ccccc1", "outcome": "inactive"}, {"smiles": "NC1CCCCC1", "outcome": "inactive"}, {"smiles": "Cc1cn([C@H]2C=C[C@@H](CO)O2)c(=O)[nH]c1=O", "outcome": "inactive"}, {"smiles": "CN(C)CCCN(C)CCCN(C)C", "outcome": "inactive"}, {"smiles": "CC(N)=O", "outcome": "inactive"}, {"smiles": "CC(COCC(C)OC(=O)c1ccccc1)OC(=O)c1ccccc1", "note": "(stereo not given)", "outcome": "inactive"}, {"smiles": "O=C(O)c1cccnc1", "outcome": "inactive"}, {"smiles": "CC(=O)O[C@]1(C(C)=O)CC[C@H]2[C@@H]3C=C(Cl)C4=CC(=O)[C@@H]5C[C@@H]5[C@]4(C)[C@H]3CC[C@@]21C", "AC50": "145 µM (active)", "outcome": "inactive"}, {"smiles": "CC(C)COC(=O)CCCCC(=O)OCC(C)C", "outcome": "inactive"}, {"smiles": "C=CCc1ccc(OC)c(OC)c1", "outcome": "inactive"}, {"smiles": "Oc1ccccc1O", "outcome": "inactive"}, {"smiles": "Nc1nc(=S)c2[nH]cnc2[nH]1", "outcome": "inactive"}, {"smiles": "COc1ccc(OC(F)(F)F)cc1CN[C@H]1CCCN[C@H]1c1ccccc1", "outcome": "inactive"}, {"smiles": "CCCCC(CC)CO", "note": "(stereo not given)", "outcome": "inactive"}, {"smiles": "CC(=O)OCC(COC(C)=O)OC(C)=O", "outcome": "inactive"}, {"smiles": "C#CC(O)C(CC)CCCC", "note": "(stereo not given)", "outcome": "inactive"}, {"smiles": "O=C(O)c1[nH]n(-c2ccc(S(=O)(=O)O)cc2)c(=O)c1N=Nc1ccc(S(=O)(=O)O)cc1", "outcome": "inactive"}, {"smiles": "O=C(Oc1ccccc1)c1cccc(C(=O)Oc2ccccc2)c1", "outcome": "inactive"}, {"smiles": "Cc1occc(=O)c1O", "outcome": "inactive"}]}]}
